# The whole screen tested about 67,000 compounds, of which about 300 (0.45%) showed an effect of 50% or more. The sample holds strong results, similar compounds and a random draw of the others, so the mix is not that of the screen.
# Target: Polyketide synthase Pks13 (Mycobacterium tuberculosis (strain ATCC 25618 / H37Rv)) (UniProt I6X8D2)
# Experiment: Mycobacterium tuberculosis Polyketide synthase 13 Thioesterase (PKS13)
# Format: functional
# Set-up: scale not given: in the data most compounds retested in dose-response had high values
# Details: 30 µM
# Polyketide synthase Pks13 (Mycobacterium tuberculosis (strain ATCC 25618 / H37Rv)), sequence (I6X8D2 whole entry): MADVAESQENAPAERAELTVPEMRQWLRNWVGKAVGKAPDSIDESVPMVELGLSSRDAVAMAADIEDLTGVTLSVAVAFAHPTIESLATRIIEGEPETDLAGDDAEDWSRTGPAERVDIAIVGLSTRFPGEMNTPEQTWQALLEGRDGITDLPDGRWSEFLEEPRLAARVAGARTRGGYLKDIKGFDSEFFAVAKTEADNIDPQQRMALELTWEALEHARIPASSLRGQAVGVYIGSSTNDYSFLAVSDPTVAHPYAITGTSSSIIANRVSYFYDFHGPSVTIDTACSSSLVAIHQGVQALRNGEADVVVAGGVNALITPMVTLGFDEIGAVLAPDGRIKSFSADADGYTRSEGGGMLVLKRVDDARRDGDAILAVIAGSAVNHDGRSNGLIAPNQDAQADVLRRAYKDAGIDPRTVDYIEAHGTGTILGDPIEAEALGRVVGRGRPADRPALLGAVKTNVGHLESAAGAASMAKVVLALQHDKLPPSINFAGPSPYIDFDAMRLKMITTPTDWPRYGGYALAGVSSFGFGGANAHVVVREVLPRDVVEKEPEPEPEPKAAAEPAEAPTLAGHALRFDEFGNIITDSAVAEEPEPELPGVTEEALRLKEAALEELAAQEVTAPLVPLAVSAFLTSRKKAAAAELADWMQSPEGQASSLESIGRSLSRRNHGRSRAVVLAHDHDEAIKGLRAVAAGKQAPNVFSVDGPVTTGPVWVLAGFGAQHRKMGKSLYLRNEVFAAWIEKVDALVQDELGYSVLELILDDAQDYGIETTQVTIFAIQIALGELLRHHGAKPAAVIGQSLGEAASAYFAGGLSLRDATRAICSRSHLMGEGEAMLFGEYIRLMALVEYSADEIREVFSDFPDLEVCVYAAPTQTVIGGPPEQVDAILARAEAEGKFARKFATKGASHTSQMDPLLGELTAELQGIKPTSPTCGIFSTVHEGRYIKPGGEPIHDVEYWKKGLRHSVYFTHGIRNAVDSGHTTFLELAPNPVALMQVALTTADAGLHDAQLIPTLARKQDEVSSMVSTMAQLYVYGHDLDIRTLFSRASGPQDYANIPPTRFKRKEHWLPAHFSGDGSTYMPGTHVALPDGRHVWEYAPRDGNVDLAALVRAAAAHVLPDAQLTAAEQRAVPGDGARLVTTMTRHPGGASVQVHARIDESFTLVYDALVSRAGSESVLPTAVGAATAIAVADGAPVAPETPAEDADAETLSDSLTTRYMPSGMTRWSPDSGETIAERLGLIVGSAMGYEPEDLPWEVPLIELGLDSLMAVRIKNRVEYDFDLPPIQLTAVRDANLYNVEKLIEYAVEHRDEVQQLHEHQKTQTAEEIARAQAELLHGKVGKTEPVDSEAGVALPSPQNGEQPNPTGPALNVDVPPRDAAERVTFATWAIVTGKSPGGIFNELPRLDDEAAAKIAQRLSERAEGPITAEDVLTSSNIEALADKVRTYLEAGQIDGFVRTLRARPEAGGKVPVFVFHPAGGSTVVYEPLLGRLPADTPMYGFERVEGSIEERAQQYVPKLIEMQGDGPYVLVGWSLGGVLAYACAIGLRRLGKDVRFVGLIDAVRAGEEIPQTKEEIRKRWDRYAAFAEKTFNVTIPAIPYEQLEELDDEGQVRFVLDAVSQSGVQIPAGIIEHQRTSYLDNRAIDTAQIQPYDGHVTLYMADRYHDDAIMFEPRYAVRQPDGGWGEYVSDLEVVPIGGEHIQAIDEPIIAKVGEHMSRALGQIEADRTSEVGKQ
row,Compound,Percent Effect
1,O=C(CCc1n[nH]c2c1CCCC2)N1C[C@@H]2CC[C@H](C1)N(CC1CC1)C2,-15.4%
2,N#Cc1ccc(C(=O)O)nc1/C=C/c1cccc(F)c1,-26.4%
3,Cc1cc(CN(C)C(=O)c2ccc(N(C)C)nc2)no1,-10.8%
4,CNC(=O)c1cc2c(nc1NCC1CC1)CCN(CC1CC1)CC2,42.7%
5,Cc1cnn(CC2CCCN2Cc2cc(=O)n3cc(C)ccc3n2)c1 (centres undefined),99.9%
6,CCCc1ccc(CN2CCN(C(=O)CC(C)C)[C@@H]3CS(=O)(=O)C[C@@H]32)o1,-12.9%
7,CNC(=O)c1cc2c(nc1NCC1CC1)CCN(c1ccncn1)CC2,-246%
8,COc1ccc(C(C)Nc2cnn(C)c(=O)c2Cl)cc1OC (centres undefined),2.82%
9,CCc1ccc(CN2C[C@H](OC)[C@H]3COC[C@H]32)o1,-5.96%
10,CN(C)C(=O)c1cn[nH]c1C1(C)CCCN(Cc2ccccn2)C1 (centres undefined),-25%
11,Cc1ccc(N2CCO[C@H]3CN(Cc4ccc(F)cc4)C[C@H]32)nn1,4.79%
12,CC1=N[C@@]2(CC[C@@H]3CN(S(C)(=O)=O)C[C@@H]32)C(=O)N1CC(C)C,75.9%
13,Cc1nc(CN2C[C@H]3C[C@H](C(=O)NCC4CC4)N(C)[C@H]3C2)cs1,16.8%
14,CN1CCCN(c2nccc(-c3c[nH]c4ccc(Br)cc34)n2)CC1,-2.62%
15,Cc1ncc2c(n1)CN(Cc1nc3ccccc3o1)CC2,-1.34%
16,CCC1=N[C@@]2(CC[C@@H]3CN(S(=O)(=O)CC)C[C@@H]32)C(=O)N1CCOC,-31.3%
17,CN(C)[C@@H]1CN(C(=O)Cc2cccs2)[C@@H]2CCCO[C@H]12,-8.31%
18,CCc1cccc(C)c1NC(=O)C1CC(=O)N(Cc2ccccn2)C1 (centres undefined),58.8%
19,O=C1[C@@H]2CCN(Cc3ccoc3)C[C@@H]2OCCN1c1cccnc1,-7.12%
20,COc1ccc2[nH]cc(-c3ccnc(NC4CCCC4)n3)c2c1,18.6%
21,COC(=O)CNC(=O)c1cn(-c2ccccn2)c(=O)c2ccccc12,41.4%
22,COCCN1C[C@H]2CC[C@@H]1CN(CC(=O)Nc1ccn(C)n1)C2,-11.6%

row,Compound,Percent Effect
1,O=C(CSc1nccc(-c2ccc3c(c2)OCO3)n1)N1CCOCC1,26.7%
2,COc1ccc(CCC(C)Nc2cccc(SC)c2)cc1 (centres undefined),65.2%
3,O=C(c1ccsc1)N1CCN2C[C@H](OCc3ccccn3)C[C@H]2C1,-2.94%
4,CSCc1ccc(N2CCC(C(O)Cc3ccccc3)CC2)nc1 (centres undefined),101%
5,CSc1ccc2cc(CN(C)CCc3cn[nH]c3)c(=O)[nH]c2c1,-13.1%
6,Cc1noc([C@@H]2CC[C@@H]3[C@@H](CCN3S(=O)(=O)c3cccnc3)O2)n1,4.22%
7,Fc1cnc(N2CC[C@@H](N3CCOCC3)[C@@H]2Cc2ccncc2)nc1,-11.8%
8,COC(=O)C(C)(C)NC(=O)c1cnc(C(C)(C)C)s1,-10.1%
9,CO[C@@H]1CCN(c2ncc(F)cn2)[C@@H]2CN(CC3CC3)C[C@@H]21,-32.1%
10,N#Cc1cnn(-c2ccc(C(=O)N(C3CCCCC3)C3CC3)cc2)c1N,-18%
11,Cc1cccc(NC(=O)c2[nH]nc(C(C)C)c2Br)n1,73.4%
12,CC(C)c1noc(CC[C@@H]2CCCN3CCCC[C@H]23)n1,-17.9%
13,CC(=O)N1[C@@H](C(=O)NCC2CC2)C[C@@H]2CN(Cc3ccco3)C[C@@H]21,-5.84%
14,CS(=O)(=O)N1CCO[C@@H]2CN(C(=O)C3CCOC3)CC[C@@H]2C1 (some centres undefined),-9.9%
15,COCc1nc(C(=O)N2CCCC2c2cccc(C)c2)cs1 (centres undefined),-1.31%
16,CN(C)C[C@@H]1CCC[C@@H]2CN(c3cccnc3)C[C@@H]21,-20.9%
17,CC(NC(=O)NCC(C)(C)C(N)=O)c1nc(-c2ccccc2)cs1 (centres undefined),55.9%
18,O=C1CC(c2ccc(O)cc2)c2sc(C(=O)O)c(-c3ccccc3)c2N1 (centres undefined),-18.2%
19,CC(C)CN1C[C@H]2CCN(C(=O)NC3CCCC3)CC[C@H]2S1(=O)=O,6.92%
20,Cc1cccc(CN2C[C@@H](NC(=O)C3CCC3)[C@H]3COC[C@H]32)n1,-33.3%
21,CCOC(=O)[C@]12CCCN(Cc3cccs3)C[C@H]1CN(C(C)C)C2,-0.678%
22,CC(=O)N1CCCN(C(=O)NC(C)c2csc3ccccc23)CC1 (centres undefined),-15.4%

row,Compound,Percent Effect
1,CN(C)c1ccc(C(=O)N2CCN(CC(C)(C)O)CC2)nn1,-26.8%
2,O=C(COCC1CC[C@H]2[C@H](CCN2c2ncccn2)O1)N1CCCC1 (some centres undefined),9.91%
3,CC/C=C(\C)CN1CCC(CNC(=O)c2ccnc(N)c2)C1 (centres undefined),-25.3%
4,CN(C)S(=O)(=O)N1C[C@@H]2CC[C@H](C1)N(C/C=C/c1ccc(F)cc1)C2,-0.937%
5,O=C(c1ccc(-n2cc(Br)cn2)cc1)N1CCN(c2cnccn2)CC1,81.5%
6,COc1cccc(N2CCN(C(=O)C(C)Oc3ccccc3)CC2=O)c1 (centres undefined),-5.21%
7,O=C(OCC1CCN(c2ccccc2)C1)c1cscn1 (centres undefined),62.9%
8,CCc1ccc(CN2CC[C@@H]3CN(S(C)(=O)=O)CCO[C@@H]3C2)o1,-6.54%
9,CN(C)c1ncc2c(n1)C1(CCN(Cc3cccnc3)C1)COC2 (centres undefined),-30.2%
10,CC(C)N1CCO[C@H]2CN(C(=O)c3ccsc3)C[C@H]21,-16%
11,Cn1cnc(-c2nc(C(=O)NCCN3CCCC3)c3ccccn23)c1,18.6%
12,COCCN1CC(=O)N2CC[C@@H](O)C[C@H]2C1=O,7.83%
13,C[C@@H]1C[C@@H]2CCN(C(=O)c3ccncn3)C[C@H]2O1,-3.96%
14,CNS(=O)(=O)c1csc(C(=O)N(C)Cc2ccccc2C)c1,51.6%
15,CC(C)(O)CCc1cccc(C(=O)N[C@@H](CO)C(N)=O)c1,10.3%
16,CCOc1cc(C(=O)n2cccn2)cc(OCC)c1OCC,21.5%
17,Cc1nc(CN2C(=O)CC[C@@H]3[C@H]2CCN3C(=O)C2CCOCC2)cs1,-22.6%
18,COc1ccccc1N1CCC(CNS(=O)(=O)c2c(C)nn(C)c2C)C1 (centres undefined),0.665%
19,Cc1cccc(COc2ccc(NC(=O)C(C)NC(N)=O)c(C)c2)c1 (centres undefined),53%
20,CC(=O)N1[C@H](CN(C)C)C[C@@H]2CN(C(=O)c3cccc(F)c3)CC[C@@H]21,-7.05%
21,CCNc1ncc(-c2cc(-c3ccn(C)c3)nc(N)c2C#N)cn1,5.42%
22,Cc1cc(CN2CCN(C(=O)C(C)C)[C@@H]3CS(=O)(=O)C[C@@H]32)ccc1F,-6.06%

row,Compound,Percent Effect
1,Cc1ncsc1C(=O)OCC1CCN(c2ccccc2)C1 (centres undefined),30.2%
2,O=C(c1ccc(COc2ccc(Cl)cc2)o1)N1N=CCC1(O)C(F)(F)F (centres undefined),73.2%
3,Cc1ccc(-c2noc(CC[C@@H]3CCCN4CCCC[C@H]34)n2)nn1,-24.6%
4,CC(C)CN1C(=O)CO[C@@H]2CN(C(=O)N3CCOCC3)C[C@H]21,-27.7%
5,O=C(O)[C@]12CCCN(Cc3cccnc3)[C@@H]1CCN(c1cnccn1)C2,10.4%
6,CS(=O)(=O)N1CCO[C@@H]2CN(Cc3ccncc3)C[C@@H]2C1,-14.9%
7,CCCN1C[C@H]2CC[C@@H]1CN(C(=O)Cc1c(C)nc(CC)[nH]c1=O)C2,-18.4%
8,COc1cccc(CN2CCC3(COCc4cnc(N(C)C)nc43)C2)c1 (centres undefined),111%
9,Cc1nc(C)n(C2CCCN(C(=O)c3ccccc3C)C2)n1 (centres undefined),-12.6%
10,CCc1nc(Cn2c(=O)c3c(C(F)(F)F)cc(C)nc3n2C)no1,9.67%
11,Nc1nccnc1CC1CCCN(Cc2ccnc3ccccc23)C1 (centres undefined),126%
12,CNC(=O)[C@H]1C[C@@H]2CN(Cc3csc(C)n3)C[C@@H]2N1S(C)(=O)=O,-33.5%
13,O=C(C1CCOCC1)N1CC[C@H]2[C@H]1CCN2c1nncs1,-28.6%
14,Cc1ccc(CNC(=O)NCCCn2nc3ccccn3c2=O)s1,96.8%
15,COCC(=O)N1CCC(c2cc(C(F)(F)F)n3ccnc3n2)CC1,61.5%
16,CCN(C(=O)c1cnc(-c2ccc3c(c2)OCO3)s1)C1CC1,28.9%
17,O=C(c1ccco1)N1CCO[C@@H]2CN(c3ncc(F)cn3)CC[C@@H]2C1,-32.7%
18,COCc1noc(-c2ccc(N(C)Cc3cc(C)no3)nc2)n1,-8.23%
19,Cc1ncnc2c1CCN(C(=O)c1cccnc1)CC2,-18.2%
20,Cc1ccc(CN2CC[C@H]3NC(=O)CC[C@@H]32)o1,-15.3%
21,Cc1csc(CNc2cnc3c(c2)c(C)nn3C)n1,54.4%
22,Cn1ccc(C(=O)N2C[C@@H]3CN(CC4CC4)CCO[C@@H]3C2)n1,-15.9%

row,Compound,Percent Effect
1,Cc1nn(C)cc1-c1ccnc(N(C)Cc2ccoc2)n1,139%
2,CCN1C[C@H]2CCN(C(=O)Nc3ccccc3C)CC[C@H]2S1(=O)=O,-46.2%
3,COc1ccccc1-c1ccnc2nc(N3CCCCC3)[nH]c(=O)c12,71.7%
4,O=C(CC1CC1)N1C[C@H]2CN(CC3CC3)C(=O)[C@H]2C1,-22.1%
5,Nc1cc(C(=O)NCC2CCN(Cc3cccc(O)c3)C2)ccn1 (centres undefined),-14.3%
6,CC(=O)N1CC[C@H]2OCC[C@@]2(C(=O)NCCc2ccccn2)C1,-18.1%
7,CC(C)c1cc(CN2CCNCC2)no1,18.9%
8,CCn1ncc(-c2cc(C(F)F)n3nc(CCC(=O)O)nc3n2)c1C,15.6%
9,CC[C@H](C)[C@H](N)C(=O)Nc1nc(-c2cnc(N3CCOCC3)nc2)cs1,36.7%
10,N#Cc1cccnc1N1CCCC(CO)(Cc2cccc(Cl)c2)C1 (centres undefined),96.8%
11,COc1cc(/C=C/c2ncc(C(=O)O)s2)cc(Cl)c1OC,16.6%
12,Cc1nc(-c2ccc(Cl)s2)sc1C(=O)NCCCC(N)=O,54.9%
13,CCc1ccc(CN2CCN(Cc3ncc[nH]3)[C@H]3CS(=O)(=O)C[C@H]32)nc1,-7.95%
14,c1cc(CN2CC[C@H]3CO[C@H](CN4CCOCC4)[C@H]3C2)cs1,-3.35%
15,Cc1cccc(CNc2cncc(-n3cccn3)n2)c1,-60.2%
16,COc1cccc(C2CCCN2C(=O)c2cc3c([nH]c2=O)CCC3)c1 (centres undefined),43.2%
17,CN1CCc2ccc(NCc3cccs3)cc2C1=O,126%
18,Cc1ccnn1-c1ccc(C(=O)N2CCN(c3cnccn3)CC2)cc1,1.07%
19,CCOc1ccc2[nH]c(=O)c(CN3CCCC3c3ccccn3)cc2c1 (centres undefined),-32.9%
20,Cc1ncc(C(=O)OCC2CCN(c3ccccc3)C2)s1 (centres undefined),39.2%
21,CC(C)C(=O)N1CCC(n2nc(-c3ccco3)ccc2=O)CC1,0.602%

# — ChEMBL document CHEMBL3988442, “University of Dundee, Small-Polar-MMV Screening Library” (2021)
